According to the supplement of paper PMC11732987, “Enantioselective OTUD7B fragment discovery through chemoproteomics screening and high-throughput optimisation” (Communications Chemistry, 2025):

Assays:
Test in all cases: log2 ratio of Biotin-Ahx-Ub-VS probe labelling (fragment/DMSO); higher = less target engagement (more negative = stronger competition), active = hit call of the paper (q ≤ 0.05, log2 ratio ≤ -1)
Conditions in all cases: compound concentration: 200 uM; treatment time: 3 h
USP42 = target: T1, USP42 (UniProt Q9H9J4)
T1 sequence (whole entry): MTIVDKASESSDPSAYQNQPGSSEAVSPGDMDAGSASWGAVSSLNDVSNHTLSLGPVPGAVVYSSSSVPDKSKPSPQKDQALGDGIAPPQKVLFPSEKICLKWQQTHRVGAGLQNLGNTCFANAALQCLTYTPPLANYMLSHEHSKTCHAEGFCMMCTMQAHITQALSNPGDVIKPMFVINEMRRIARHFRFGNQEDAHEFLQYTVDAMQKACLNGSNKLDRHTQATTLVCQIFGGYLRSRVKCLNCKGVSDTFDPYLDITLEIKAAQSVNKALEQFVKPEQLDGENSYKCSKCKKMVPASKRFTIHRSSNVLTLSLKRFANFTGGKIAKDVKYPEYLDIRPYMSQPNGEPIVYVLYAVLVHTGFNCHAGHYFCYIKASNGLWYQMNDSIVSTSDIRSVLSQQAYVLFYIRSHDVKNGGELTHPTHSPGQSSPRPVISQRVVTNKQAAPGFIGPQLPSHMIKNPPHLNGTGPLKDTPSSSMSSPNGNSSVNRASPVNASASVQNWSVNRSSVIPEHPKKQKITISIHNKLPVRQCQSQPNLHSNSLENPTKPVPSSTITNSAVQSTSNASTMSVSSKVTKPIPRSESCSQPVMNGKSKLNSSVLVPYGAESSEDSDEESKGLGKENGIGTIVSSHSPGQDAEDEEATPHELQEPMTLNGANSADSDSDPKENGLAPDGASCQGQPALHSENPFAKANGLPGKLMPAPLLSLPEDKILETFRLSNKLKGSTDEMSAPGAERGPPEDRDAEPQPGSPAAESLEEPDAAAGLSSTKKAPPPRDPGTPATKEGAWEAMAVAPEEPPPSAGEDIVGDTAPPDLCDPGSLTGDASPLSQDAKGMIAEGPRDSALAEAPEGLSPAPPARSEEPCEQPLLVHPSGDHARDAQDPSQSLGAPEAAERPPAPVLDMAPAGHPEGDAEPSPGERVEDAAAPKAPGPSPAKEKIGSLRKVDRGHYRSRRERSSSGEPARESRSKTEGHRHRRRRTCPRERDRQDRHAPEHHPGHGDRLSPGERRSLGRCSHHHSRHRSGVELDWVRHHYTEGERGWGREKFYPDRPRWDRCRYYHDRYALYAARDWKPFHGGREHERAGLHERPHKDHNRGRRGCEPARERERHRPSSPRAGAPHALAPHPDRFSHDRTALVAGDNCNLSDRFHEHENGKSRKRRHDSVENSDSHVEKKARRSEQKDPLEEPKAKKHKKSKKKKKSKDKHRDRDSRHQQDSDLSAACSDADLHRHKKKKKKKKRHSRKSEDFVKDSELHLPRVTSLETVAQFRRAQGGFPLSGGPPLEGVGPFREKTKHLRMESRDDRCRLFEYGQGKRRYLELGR
Outline: (§1)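 The table lists average log2 ratios of fragment over vehicle, from an unpaired t-test on global-median-normalised Spectronaut label-free quantities. Proteins with ≥2 unique peptides were used. Samples were HEK293T lysate (495 µg) treated in triplicate with fragment at 200 µM or vehicle for 3 h, then with Biotin-Ahx-Ub-VS (0.5 µM final) for 1 h, with labelled DUBs NeutrAvidin-enriched and run by diaPASEF LC-MS/MS.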

USP46 = USP46 (UniProt P62068)
Outline: as §1

USP47 = target: T2, USP47 (UniProt Q96K76)
T2 sequence (whole entry): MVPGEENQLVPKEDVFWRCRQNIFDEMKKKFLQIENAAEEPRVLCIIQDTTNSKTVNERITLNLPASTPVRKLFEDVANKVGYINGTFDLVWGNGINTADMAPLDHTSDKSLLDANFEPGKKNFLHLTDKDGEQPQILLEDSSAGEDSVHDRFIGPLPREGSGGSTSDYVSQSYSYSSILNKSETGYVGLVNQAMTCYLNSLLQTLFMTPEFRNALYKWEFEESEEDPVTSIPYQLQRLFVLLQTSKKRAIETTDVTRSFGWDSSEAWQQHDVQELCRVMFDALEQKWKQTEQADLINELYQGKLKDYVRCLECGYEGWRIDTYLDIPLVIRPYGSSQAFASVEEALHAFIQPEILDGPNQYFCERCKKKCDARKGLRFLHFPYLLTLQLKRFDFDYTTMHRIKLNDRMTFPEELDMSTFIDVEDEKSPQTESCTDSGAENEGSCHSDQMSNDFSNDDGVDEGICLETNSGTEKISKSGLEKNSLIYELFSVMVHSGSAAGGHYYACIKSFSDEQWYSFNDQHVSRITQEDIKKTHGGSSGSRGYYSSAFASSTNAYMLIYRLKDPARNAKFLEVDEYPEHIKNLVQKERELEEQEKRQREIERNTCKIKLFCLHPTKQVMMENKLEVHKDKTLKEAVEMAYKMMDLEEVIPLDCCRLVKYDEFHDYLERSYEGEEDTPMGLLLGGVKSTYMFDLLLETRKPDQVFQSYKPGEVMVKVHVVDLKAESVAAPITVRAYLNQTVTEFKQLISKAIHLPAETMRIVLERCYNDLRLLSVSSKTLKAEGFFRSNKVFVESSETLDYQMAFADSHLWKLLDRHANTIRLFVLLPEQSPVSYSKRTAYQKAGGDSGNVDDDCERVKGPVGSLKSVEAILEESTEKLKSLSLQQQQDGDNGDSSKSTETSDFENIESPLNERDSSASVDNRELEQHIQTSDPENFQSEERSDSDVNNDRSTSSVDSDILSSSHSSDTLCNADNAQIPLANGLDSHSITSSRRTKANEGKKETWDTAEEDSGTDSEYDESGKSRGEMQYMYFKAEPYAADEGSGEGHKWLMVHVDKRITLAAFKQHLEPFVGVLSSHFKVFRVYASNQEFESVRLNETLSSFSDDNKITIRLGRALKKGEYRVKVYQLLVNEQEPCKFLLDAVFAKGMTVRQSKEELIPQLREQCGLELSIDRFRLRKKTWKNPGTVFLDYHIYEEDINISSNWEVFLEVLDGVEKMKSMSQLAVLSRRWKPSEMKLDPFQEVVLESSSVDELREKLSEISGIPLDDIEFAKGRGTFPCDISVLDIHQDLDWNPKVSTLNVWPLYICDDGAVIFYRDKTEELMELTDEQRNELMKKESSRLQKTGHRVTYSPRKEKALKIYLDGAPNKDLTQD
Outline: as §1

USP48 = target: T3, USP48 (UniProt Q86UV5)
T3 sequence (whole entry): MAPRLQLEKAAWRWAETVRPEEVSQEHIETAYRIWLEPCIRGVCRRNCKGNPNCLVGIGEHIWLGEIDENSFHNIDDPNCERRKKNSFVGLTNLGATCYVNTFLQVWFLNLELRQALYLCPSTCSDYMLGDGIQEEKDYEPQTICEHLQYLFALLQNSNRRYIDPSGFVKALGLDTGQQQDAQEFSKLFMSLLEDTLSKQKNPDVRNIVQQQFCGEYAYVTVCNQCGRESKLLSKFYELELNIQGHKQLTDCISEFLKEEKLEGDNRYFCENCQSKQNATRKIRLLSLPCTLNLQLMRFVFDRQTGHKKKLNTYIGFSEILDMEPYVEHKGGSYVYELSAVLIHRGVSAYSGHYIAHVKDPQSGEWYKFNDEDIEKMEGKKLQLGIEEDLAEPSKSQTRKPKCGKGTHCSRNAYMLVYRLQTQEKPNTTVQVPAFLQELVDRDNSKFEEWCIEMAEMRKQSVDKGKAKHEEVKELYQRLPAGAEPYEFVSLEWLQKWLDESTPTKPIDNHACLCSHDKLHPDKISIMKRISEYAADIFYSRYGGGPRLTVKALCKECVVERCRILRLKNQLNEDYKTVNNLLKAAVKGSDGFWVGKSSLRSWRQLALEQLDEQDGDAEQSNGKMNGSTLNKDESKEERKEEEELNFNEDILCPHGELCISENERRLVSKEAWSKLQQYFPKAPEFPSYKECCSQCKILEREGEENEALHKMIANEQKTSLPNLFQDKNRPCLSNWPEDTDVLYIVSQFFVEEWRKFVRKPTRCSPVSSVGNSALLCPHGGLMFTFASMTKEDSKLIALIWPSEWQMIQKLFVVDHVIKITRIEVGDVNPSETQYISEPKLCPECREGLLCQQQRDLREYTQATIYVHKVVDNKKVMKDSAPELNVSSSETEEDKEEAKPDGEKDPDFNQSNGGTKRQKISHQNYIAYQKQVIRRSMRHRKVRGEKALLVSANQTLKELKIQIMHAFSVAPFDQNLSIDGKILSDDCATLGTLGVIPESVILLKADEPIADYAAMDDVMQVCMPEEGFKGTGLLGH
Outline: as §1

USP5 = target: T4, USP5 (UniProt P45974)
T4 sequence (whole entry): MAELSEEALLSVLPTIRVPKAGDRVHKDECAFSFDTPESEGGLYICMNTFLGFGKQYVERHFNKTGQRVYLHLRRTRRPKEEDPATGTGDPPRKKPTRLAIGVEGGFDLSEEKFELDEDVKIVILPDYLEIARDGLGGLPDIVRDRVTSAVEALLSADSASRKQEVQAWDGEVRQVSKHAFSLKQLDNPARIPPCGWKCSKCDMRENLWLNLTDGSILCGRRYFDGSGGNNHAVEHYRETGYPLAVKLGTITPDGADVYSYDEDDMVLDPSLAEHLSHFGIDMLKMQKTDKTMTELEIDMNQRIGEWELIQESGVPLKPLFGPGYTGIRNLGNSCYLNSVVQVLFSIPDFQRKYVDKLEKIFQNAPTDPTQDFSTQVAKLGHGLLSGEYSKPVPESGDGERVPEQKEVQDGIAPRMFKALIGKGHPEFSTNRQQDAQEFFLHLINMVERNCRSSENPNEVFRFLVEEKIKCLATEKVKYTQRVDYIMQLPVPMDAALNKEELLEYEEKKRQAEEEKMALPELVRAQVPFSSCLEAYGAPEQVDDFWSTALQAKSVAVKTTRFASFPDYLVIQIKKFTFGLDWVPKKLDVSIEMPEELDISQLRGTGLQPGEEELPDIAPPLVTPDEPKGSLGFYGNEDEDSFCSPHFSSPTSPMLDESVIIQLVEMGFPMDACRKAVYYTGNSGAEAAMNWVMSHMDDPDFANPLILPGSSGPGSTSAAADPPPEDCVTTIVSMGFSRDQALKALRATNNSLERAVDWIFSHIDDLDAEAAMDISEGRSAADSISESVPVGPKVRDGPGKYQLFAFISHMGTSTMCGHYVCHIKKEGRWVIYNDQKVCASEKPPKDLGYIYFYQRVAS
Outline: as §1

USP54 = USP54 (UniProt Q70EL1)
Outline: as §1

USP7 = USP7 (UniProt Q93009)
Outline: as §1

USP8 = target: T5, USP8 (UniProt P40818)
T5 sequence (whole entry): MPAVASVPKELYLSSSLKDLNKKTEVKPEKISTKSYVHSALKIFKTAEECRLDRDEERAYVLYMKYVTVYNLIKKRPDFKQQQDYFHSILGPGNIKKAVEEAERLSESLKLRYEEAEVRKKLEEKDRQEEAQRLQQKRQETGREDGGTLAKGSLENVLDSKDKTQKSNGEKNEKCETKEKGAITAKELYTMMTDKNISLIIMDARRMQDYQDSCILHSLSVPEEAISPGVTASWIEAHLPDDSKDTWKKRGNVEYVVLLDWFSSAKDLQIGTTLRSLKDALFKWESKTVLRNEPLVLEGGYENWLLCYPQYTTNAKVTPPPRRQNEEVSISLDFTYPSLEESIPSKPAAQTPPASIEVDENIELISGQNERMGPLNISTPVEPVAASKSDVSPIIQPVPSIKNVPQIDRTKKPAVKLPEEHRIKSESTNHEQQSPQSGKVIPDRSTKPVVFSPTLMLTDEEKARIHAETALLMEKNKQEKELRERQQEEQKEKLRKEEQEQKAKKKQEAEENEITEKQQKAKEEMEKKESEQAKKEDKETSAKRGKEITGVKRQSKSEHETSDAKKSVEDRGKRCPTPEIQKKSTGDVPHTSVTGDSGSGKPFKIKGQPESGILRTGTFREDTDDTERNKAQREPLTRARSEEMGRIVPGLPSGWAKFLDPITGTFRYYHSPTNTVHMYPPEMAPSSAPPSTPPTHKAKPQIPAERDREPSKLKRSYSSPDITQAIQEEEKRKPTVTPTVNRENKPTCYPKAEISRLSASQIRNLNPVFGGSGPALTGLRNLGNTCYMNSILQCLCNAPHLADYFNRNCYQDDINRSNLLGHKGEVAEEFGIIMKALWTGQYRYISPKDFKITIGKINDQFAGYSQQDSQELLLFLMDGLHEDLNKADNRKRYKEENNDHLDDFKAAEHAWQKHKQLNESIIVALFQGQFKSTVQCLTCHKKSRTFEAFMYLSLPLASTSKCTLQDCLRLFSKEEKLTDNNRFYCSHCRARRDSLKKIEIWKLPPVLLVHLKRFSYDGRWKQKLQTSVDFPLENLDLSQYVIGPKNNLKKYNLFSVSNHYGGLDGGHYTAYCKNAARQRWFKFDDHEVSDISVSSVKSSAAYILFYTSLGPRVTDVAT
Outline: as §1

USP9X = USP9X (UniProt Q93008)
Outline: as §1

UniProt O00487 = target: UniProt O00487
Outline: as §1

Measured: log2 ratio of Biotin-Ahx-Ub-VS probe labelling

USP9X, sequence (Q93008 whole entry): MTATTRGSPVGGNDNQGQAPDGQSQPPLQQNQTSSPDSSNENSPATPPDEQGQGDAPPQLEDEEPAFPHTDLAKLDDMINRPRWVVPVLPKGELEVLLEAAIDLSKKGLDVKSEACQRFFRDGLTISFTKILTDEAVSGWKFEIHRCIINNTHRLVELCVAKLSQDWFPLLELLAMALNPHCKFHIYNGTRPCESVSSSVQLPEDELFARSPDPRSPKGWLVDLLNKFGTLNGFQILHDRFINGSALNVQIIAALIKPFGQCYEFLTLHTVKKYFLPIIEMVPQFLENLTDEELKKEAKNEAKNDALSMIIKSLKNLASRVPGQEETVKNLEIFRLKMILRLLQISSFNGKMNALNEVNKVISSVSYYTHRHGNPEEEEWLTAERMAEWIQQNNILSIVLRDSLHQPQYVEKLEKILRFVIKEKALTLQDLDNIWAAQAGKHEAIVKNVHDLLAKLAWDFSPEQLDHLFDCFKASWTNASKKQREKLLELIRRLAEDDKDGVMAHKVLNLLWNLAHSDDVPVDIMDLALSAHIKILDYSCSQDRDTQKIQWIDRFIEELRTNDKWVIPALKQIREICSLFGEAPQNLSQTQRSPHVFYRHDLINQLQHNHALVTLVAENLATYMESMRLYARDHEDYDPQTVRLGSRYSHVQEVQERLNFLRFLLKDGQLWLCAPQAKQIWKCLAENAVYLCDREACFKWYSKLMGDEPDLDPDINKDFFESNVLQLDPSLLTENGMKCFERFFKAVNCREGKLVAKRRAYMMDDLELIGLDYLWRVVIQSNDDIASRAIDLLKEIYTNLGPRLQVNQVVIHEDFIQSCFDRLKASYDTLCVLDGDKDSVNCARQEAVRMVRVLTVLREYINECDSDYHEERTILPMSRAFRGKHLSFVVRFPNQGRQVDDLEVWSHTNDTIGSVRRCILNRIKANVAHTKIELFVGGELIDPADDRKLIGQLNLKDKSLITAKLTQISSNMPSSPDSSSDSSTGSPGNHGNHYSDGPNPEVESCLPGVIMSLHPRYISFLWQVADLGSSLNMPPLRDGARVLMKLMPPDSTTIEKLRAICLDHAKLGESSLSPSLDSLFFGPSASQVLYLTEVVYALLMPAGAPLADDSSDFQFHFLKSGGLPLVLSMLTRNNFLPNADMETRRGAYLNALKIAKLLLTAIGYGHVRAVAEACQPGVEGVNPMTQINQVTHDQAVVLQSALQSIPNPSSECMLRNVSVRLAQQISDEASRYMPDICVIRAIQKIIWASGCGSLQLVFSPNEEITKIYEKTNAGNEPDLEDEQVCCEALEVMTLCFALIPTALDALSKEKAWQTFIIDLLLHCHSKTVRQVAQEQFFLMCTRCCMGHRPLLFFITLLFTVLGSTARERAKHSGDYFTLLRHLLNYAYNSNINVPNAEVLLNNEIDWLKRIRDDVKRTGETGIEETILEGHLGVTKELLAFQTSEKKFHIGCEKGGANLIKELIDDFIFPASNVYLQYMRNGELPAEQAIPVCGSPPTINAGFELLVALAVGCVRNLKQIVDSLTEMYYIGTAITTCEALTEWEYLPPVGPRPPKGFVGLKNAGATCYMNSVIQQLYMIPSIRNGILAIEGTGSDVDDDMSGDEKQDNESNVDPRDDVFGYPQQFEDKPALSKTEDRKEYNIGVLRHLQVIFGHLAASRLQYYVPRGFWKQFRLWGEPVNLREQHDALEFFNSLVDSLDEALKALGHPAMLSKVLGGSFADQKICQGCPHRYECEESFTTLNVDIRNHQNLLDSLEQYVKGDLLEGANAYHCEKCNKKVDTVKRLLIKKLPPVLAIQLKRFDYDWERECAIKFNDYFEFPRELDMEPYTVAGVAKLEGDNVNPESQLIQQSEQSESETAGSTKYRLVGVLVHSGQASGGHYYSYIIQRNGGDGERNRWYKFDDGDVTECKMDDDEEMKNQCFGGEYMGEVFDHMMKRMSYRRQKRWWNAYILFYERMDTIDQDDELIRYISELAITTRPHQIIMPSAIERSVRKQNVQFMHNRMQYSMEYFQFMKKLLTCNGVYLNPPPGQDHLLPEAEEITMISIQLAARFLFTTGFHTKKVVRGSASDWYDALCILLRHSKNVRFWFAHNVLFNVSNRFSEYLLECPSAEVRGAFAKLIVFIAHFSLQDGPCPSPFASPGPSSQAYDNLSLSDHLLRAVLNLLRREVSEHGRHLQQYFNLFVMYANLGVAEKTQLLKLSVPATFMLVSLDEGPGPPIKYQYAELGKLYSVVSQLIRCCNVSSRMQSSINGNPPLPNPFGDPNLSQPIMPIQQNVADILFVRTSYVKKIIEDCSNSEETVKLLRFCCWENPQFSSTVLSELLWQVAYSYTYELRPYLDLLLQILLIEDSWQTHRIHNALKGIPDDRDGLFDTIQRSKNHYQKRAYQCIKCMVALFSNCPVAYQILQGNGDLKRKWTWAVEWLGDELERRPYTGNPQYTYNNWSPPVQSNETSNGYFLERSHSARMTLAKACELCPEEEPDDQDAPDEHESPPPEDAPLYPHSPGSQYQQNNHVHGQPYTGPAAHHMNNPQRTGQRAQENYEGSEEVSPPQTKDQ
UniProt O00487, sequence (O00487 whole entry): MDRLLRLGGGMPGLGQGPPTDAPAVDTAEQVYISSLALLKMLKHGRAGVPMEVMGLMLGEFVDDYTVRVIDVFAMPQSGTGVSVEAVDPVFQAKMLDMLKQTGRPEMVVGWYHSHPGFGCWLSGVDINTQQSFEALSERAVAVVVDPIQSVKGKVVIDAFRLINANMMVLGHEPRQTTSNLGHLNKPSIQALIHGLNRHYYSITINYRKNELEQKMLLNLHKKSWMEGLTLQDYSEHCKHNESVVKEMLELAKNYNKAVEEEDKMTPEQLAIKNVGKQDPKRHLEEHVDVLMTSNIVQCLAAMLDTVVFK
USP54, sequence (Q70EL1 whole entry): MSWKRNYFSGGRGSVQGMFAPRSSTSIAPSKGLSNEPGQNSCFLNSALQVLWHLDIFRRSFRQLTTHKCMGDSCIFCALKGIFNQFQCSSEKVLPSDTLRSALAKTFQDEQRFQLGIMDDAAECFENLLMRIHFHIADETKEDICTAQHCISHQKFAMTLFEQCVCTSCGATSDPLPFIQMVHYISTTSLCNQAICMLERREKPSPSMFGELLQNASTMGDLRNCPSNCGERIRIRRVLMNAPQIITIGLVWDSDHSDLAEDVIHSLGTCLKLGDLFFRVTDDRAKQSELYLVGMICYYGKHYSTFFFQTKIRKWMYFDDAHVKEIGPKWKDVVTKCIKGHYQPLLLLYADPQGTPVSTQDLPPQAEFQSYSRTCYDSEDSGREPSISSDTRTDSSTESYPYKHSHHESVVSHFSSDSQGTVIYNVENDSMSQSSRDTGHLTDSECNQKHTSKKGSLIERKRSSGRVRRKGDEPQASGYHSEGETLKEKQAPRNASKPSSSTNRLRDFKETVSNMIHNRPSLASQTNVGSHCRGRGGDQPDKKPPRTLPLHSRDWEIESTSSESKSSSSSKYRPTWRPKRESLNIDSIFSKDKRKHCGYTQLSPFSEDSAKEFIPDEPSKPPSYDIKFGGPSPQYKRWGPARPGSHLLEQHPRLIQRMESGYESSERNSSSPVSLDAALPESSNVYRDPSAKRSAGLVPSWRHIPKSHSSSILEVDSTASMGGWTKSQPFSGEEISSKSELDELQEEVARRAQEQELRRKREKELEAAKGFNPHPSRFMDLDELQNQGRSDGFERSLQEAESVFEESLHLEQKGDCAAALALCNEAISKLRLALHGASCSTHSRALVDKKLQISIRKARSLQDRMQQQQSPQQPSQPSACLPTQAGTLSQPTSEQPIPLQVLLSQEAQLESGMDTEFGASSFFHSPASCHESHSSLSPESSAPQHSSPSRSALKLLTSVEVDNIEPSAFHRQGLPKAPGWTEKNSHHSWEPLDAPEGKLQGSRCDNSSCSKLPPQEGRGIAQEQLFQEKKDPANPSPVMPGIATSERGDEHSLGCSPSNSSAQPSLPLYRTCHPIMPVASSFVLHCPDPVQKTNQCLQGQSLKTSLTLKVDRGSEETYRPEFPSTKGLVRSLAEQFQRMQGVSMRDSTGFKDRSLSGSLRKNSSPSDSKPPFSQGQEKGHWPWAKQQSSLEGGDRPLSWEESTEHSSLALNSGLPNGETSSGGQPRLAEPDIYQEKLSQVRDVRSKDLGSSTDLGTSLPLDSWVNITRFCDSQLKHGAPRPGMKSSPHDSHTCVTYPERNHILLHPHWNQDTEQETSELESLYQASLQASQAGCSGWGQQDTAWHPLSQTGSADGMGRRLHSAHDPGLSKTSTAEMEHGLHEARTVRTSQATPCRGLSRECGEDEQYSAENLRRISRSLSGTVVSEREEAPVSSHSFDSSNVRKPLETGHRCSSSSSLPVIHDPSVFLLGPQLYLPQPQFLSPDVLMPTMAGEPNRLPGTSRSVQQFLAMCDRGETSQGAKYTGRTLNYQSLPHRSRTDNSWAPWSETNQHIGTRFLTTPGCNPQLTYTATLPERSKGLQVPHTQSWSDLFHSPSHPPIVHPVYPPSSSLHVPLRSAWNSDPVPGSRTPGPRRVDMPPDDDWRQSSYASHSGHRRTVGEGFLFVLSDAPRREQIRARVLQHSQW
USP46, sequence (P62068 whole entry): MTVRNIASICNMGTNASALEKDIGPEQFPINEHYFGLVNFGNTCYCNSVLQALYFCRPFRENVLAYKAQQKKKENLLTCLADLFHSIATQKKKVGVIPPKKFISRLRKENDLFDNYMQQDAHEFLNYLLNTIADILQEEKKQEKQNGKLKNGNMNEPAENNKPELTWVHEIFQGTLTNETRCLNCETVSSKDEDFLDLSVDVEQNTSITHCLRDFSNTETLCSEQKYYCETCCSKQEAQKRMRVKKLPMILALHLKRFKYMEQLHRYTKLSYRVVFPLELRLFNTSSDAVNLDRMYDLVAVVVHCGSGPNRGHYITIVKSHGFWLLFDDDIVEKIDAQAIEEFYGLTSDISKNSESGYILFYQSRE

Cc1ccn2cc(CNC(=O)CCl)nc2c1.Cl
inactive: USP42 0.192 | USP46 -0.0106 | USP47 -0.5 | USP48 -0.153 | USP5 0.0336 | USP54 0.581 | USP7 -0.341 | USP8 -0.325 | USP9X -0.141 | UniProt O00487 -0.0788
